Results from PubChem BioAssay (NCI).
Compounds without any hit were thinned out: in the full panel of roughly 79,000, 15% have a hit. Values without a mark were called inactive. Active and inactive are the calls of the source. Rule as the data show it: active = growth inhibition above about 70%; inactive = the rest.

Legend:
[1] = NCI Yeast Anticancer Drug Screen. Data for the rad52 strain (AID 147);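 also: 0% = growth of vehicle-treated control cultures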; settings: S. cerevisiae rad52 mutant growth inhibition, stronger effect = higher value
In short: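 Here a repair-compromised yeast strain receives each compound; its growth is then quantified and normalised to vehicle-only controls.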

[2] = NCI Yeast Anticancer Drug Screen. Data for the wt1 strain (AID 149);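 also: 0% = growth of vehicle-treated wt1 cultures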; settings: S. cerevisiae wt1 strain (SPY 50644) growth inhibition, stronger effect = higher value
In short: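 Using yeast strain wt1, compound-induced growth inhibition was determined against vehicle-treated cultures.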

[3] = NCI Yeast Anticancer Drug Screen. Data for the rad50EPP+ strain (AID 151);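 also: 0% = growth of vehicle-treated control cultures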; settings: S. cerevisiae rad50 mutant strain, stronger effect = higher value
In short: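 Read-out is yeast growth inhibition relative to vehicle; cells used were the rad50EPP+ strain.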

[4] = NCI Yeast Anticancer Drug Screen. Data for the mgt1 strain (AID 153); settings: S. cerevisiae mgt1 mutant growth inhibition, stronger effect = higher value
In short: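 Measured: inhibition of mgt1 yeast growth by compound, normalized to vehicle-treated cultures.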

[5] = NCI Yeast Anticancer Drug Screen. Data for the rad50 strain (AID 155);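 also: 0% = growth of vehicle-only cultures of the same strain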; settings: S. cerevisiae rad50 strain growth inhibition, stronger effect = higher value
In short: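 Relative growth inhibition (compound vs vehicle) was measured in yeast with a defined repair-gene alteration.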

[6] = NCI Yeast Anticancer Drug Screen. Data for the mec2-1 strain (AID 157); settings: S. cerevisiae mec2-1 strain, stronger effect = higher value
In short: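 Using mec2-1 yeast: add compound, measure growth, express inhibition versus vehicle-treated cultures.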

[7] = NCI Yeast Anticancer Drug Screen. Data for the rad14 strain (AID 159);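 also: 0% = growth of vehicle-treated control cultures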; settings: S. cerevisiae rad14 strain growth inhibition, stronger effect = higher value
In short: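 Screen for anticancer potential: a yeast strain altered in DNA damage repair is grown with compound, and reduced growth is quantified against vehicle controls.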

[8] = NCI Yeast Anticancer Drug Screen. Data for the sgs1 mgt1 strain (AID 161);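 also: 0% = growth of cultures given vehicle only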; settings: S. cerevisiae sgs1 mgt1 strain, stronger effect = higher value
In short: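 This yeast growth screen uses a strain with defined DNA-repair lesions; compound-treated growth is compared with vehicle-treated growth.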

[9] = NCI Yeast Anticancer Drug Screen. Data for the CLN2oe strain (AID 163);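 also: 0% = growth of vehicle-only control cultures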; settings: S. cerevisiae CLN2oe strain, stronger effect = higher value
In short: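 Whole-cell yeast growth assay. A strain engineered for altered cell-cycle control received compound, and inhibition relative to vehicle-treated cultures was recorded.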

[10] = NCI Yeast Anticancer Drug Screen. Data for the cln2 rad14 strain (AID 165);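 also: 0% = growth equal to vehicle treated cultures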; settings: S. cerevisiae cln2 rad14 strain, stronger effect = higher value
In short: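 Yeast strain cln2 rad14, bearing defects in cell cycle control and DNA repair, serves as the test system; values reflect growth inhibition compared with vehicle.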

[11] = NCI Yeast Anticancer Drug Screen. Data for the bub3 strain (AID 167); settings: S. cerevisiae bub3 mutant strain, stronger effect = higher value
In short: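 Screening used yeast with an engineered genetic alteration affecting cell cycle control. Compound-exposed cultures were compared with vehicle cultures, and reduced growth was taken as inhibition.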

[12] = NCI Yeast Anticancer Drug Screen. Data for the wt2 strain (AID 169);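 also: 0% = growth of vehicle-treated yeast cultures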; settings: S. cerevisiae wt2 strain growth inhibition, stronger effect = higher value
In short: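 Treated yeast vs. vehicle-treated yeast: growth inhibition determined.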

[13] = NCI Yeast Anticancer Drug Screen. Data for the mlh1 strain (AID 171);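 also: 0% = growth of vehicle-treated control cultures of the same strain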; settings: S. cerevisiae mlh1 strain growth inhibition, stronger effect = higher value
In short: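 A yeast strain with a defined genetic lesion serves as the test organism. Cultures receive compound or vehicle, and growth is measured.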

[14] = NCI Yeast Anticancer Drug Screen. Data for the sgs1 strain (AID 173);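 also: 0% = growth of vehicle-only control cultures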; settings: S. cerevisiae sgs1 mutant, stronger effect = higher value
In short: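 A genetically defined yeast mutant is incubated with the test compound, and its growth is compared to that of the same strain given vehicle.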

[15] = NCI Yeast Anticancer Drug Screen. Data for the mlh1 rad18 strain (AID 175); settings: S. cerevisiae mlh1 rad18 strain growth inhibition, stronger effect = higher value
In short: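 Steps: expose repair-defective yeast to compound; measure growth; express inhibition against vehicle-treated controls.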

[16] = NCI Yeast Anticancer Drug Screen. Data for the rad18 strain (AID 177); settings: S. cerevisiae rad18 mutant growth inhibition, stronger effect = higher value
In short: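 Measured value is growth inhibition of a yeast strain bearing a DNA repair alteration, referenced to vehicle-treated cells.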

[17] = at 5.0 µM (retest, dose inferred, filed as 0.5)
[18] = at 50.0 µM (retest, dose inferred, filed as 5.0)

With CCCC/C=C1\CCC(CN2CCCC2)C1=O (stereo not drawn) the growth inhibition ([1]; at 1.2 µM) was -18%, the growth inhibition ([1]; at 3.7 µM) was -24% and the growth inhibition ([1]; at 11.0 µM) was -10%. The growth inhibition ([1]; at 33.0 µM) was 17%, the growth inhibition ([1]; at 100.0 µM) was 79% (active) and the growth inhibition ([2]; at 1.2 µM) was -10%. The growth inhibition ([2]; at 3.7 µM) was -17%, the growth inhibition ([2]; at 11.0 µM) was 9% and the growth inhibition ([2]; at 33.0 µM) was 16%. The growth inhibition ([2]; at 100.0 µM) was 26%, the growth inhibition ([3]; at 1.2 µM) was -4% and the growth inhibition ([3]; at 3.7 µM) was -6%. The growth inhibition ([3]; at 11.0 µM) was -8%, the growth inhibition ([3]; at 33.0 µM) was 10% and the growth inhibition ([3]; at 100.0 µM) was 76% (active). The growth inhibition ([4]; at 1.2 µM) was 21%, the growth inhibition ([4]; at 3.7 µM) was 21% and the growth inhibition ([4]; at 11.0 µM) was 39%. The growth inhibition ([4]; at 33.0 µM) was 62%, the growth inhibition ([4]; at 100.0 µM) was 95% (active) and the growth inhibition ([5]; at 1.2 µM) was 7%. The growth inhibition ([5]; at 3.7 µM) was 25%, the growth inhibition [5, 17] was 40% and the growth inhibition ([5]; at 11.0 µM) was 20%. For the same compound, the growth inhibition ([5]; at 33.0 µM) was 40%, the growth inhibition [5, 18] was 44% and the growth inhibition ([5]; at 50.0 µM) was 83% (active). The growth inhibition ([5]; at 100.0 µM) was 79% (active), the growth inhibition ([6]; at 1.2 µM) was 0% and the growth inhibition ([6]; at 3.7 µM) was 7%. For the same compound, the growth inhibition [6, 17] was 4%, the growth inhibition ([6]; at 11.0 µM) was 27% and the growth inhibition ([6]; at 33.0 µM) was 23%. The growth inhibition [6, 18] was 35%, the growth inhibition ([6]; at 50.0 µM) was 59.2% and the growth inhibition ([6]; at 100.0 µM) was 85% (active). For the same compound, the growth inhibition ([7]; at 1.2 µM) was 28%, the growth inhibition ([7]; at 3.7 µM) was 44% and the growth inhibition ([7]; at 11.0 µM) was 66%. The growth inhibition ([7]; at 33.0 µM) was 82% (active), the growth inhibition ([7]; at 100.0 µM) was 93% (active) and the growth inhibition [8, 17] was 18%. For the same compound, the growth inhibition [8, 18] was 51%, the growth inhibition ([8]; at 50.0 µM) was 78.2% (active) and the growth inhibition ([9]; at 1.2 µM) was 28%. For the same compound, the growth inhibition ([9]; at 3.7 µM) was 48%, the growth inhibition ([9]; at 11.0 µM) was 49% and the growth inhibition ([9]; at 33.0 µM) was 70% (active). The growth inhibition ([9]; at 100.0 µM) was 79% (active), the growth inhibition [10, 17] was 39% and the growth inhibition [10, 18] was 55%. The growth inhibition ([10]; at 50.0 µM) was 73.3% (active), the growth inhibition ([11]; at 1.2 µM) was 1% and the growth inhibition ([11]; at 3.7 µM) was 33%. It also gave a growth inhibition [11, 17] of 50%, a growth inhibition ([11]; at 11.0 µM) of 39% and a growth inhibition ([11]; at 33.0 µM) of 63%. For the same compound, the growth inhibition [11, 18] was 81% (active), the growth inhibition ([11]; at 50.0 µM) was 80.7% (active) and the growth inhibition ([11]; at 100.0 µM) was 94% (active). It also gave a growth inhibition ([12]; at 1.2 µM) of -33%, a growth inhibition ([12]; at 3.7 µM) of -17% and a growth inhibition ([12]; at 11.0 µM) of -3%. For the same compound, the growth inhibition ([12]; at 33.0 µM) was 20%, the growth inhibition ([12]; at 100.0 µM) was 74% (active) and the growth inhibition ([13]; at 1.2 µM) was 22%. The growth inhibition ([13]; at 3.7 µM) was 36%, the growth inhibition ([13]; at 11.0 µM) was 56% and the growth inhibition ([13]; at 33.0 µM) was 76% (active). The growth inhibition ([13]; at 100.0 µM) was 97% (active), the growth inhibition ([14]; at 1.2 µM) was -1% and the growth inhibition ([14]; at 3.7 µM) was 22%. For the same compound, the growth inhibition ([14]; at 11.0 µM) was 44%, the growth inhibition ([14]; at 33.0 µM) was 67% and the growth inhibition ([14]; at 100.0 µM) was 94% (active). The growth inhibition [15, 17] was 41%, the growth inhibition [15, 18] was 80% (active) and the growth inhibition ([15]; at 50.0 µM) was 73.5% (active). It also gave a growth inhibition ([16]; at 1.2 µM) of -3%, a growth inhibition ([16]; at 3.7 µM) of 15% and a growth inhibition ([16]; at 11.0 µM) of 34%. For the same compound, the growth inhibition ([16]; at 33.0 µM) was 65% and the growth inhibition ([16]; at 100.0 µM) was 92% (active).
